The supplement of paper PMC10646978
± gives the standard deviation.

Legend:
Conditions in all cases: modulator concentration 10 µM
[1] = tested on: RAW-Dual (murine macrophage reporter line); assay: NF-kB reporter (SEAP) activity fold change vs agonist alone; higher = enhanced NF-kB activity
Method in brief: (§1)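 In 384-well plates holding 50 000 RAW-Dual murine macrophage reporter cells per well, compound at 10 μM final was pre-incubated for 1 hour at 37 °C, after which a PRR agonist was added overnight. Supernatant SEAP read with QUANTI-Blue at 620 nm absorbance reported NF-κB, and Lucia luciferase read with QUANTI-Luc luminescence reported IRF. Fold change values come from dividing each reporter signal by the mean of agonist-only control wells on the same plate, averaged over replicate plates with propagated errors.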

[2] = tested on: RAW-Dual (murine macrophage reporter line); assay: IRF reporter (Lucia luciferase) activity fold change vs agonist alone; higher = enhanced IRF activity
Method in brief: as §1

[3] = tested on: RAW-Dual (murine macrophage reporter line); assay: viability score (confluency relative to resting cells, overnight) (fraction); higher = more viable, active = viable (0.7 or more)
Method in brief: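 Two confluency masks, generated with IncuCyte software over all imaged wells, were applied to IncuCyte images of RAW-Dual macrophages. The cells, in 384-well plates, had been exposed overnight to 10 μM final compound. The viability score is confluency as a fraction of resting cells, and a compound met the cutoff only with both masks above 70% of resting cells.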

[4] = agonist: CpG ODN 1826 0.5 ug/mL

Row | Compound | NF-kB reporter [1, 4] | NF-kB reporter ([1]; agonist: LPS 0.1 ug/mL) | NF-kB reporter ([1]; agonist: MPLA […]) | IRF reporter ([2]; agonist: 3'3'-cGAMP 10 ug/mL) | IRF reporter ([2]; agonist: LPS 0.1 ug/mL) | IRF reporter ([2]; agonist: MPLA […]) | viability score [3]
1 | CC(=O)NO | 0.863 ± 0.12 | 0.93 ± 0.071 | 0.953 ± 0.053 | 0.834 ± 0.068 | 0.901 ± 0.15 | 0.977 ± 0.092 | 1 (active)
2 | CC(CN1c2ccccc2Sc2ccccc21)N(C)C.Cl (centres undefined) | 0.789 ± 0.11 | 1.17 ± 0.29 | 0.96 ± 0.055 | 0.336 ± 0.024 | 1.16 ± 0.42 | 1.15 ± 0.091 | 0.389 (inactive)
3 | CCn1cc(C(=O)O)c(=O)c2cc(F)c(N3CCN(C)CC3)cc21.CS(=O)(=O)O.O.O | 0.788 ± 0.11 | 1.13 ± 0.13 | 0.897 ± 0.05 | 0.863 ± 0.026 | 1.37 ± 0.12 | 1.07 ± 0.16 | 0.991 (active)
4 | CCN1C(=O)C(=Cc2cc(Br)ccc2OCCOc2ccccc2Cl)SC1=S | 0.714 ± 0.064 | 0.899 ± 0.11 | 1.1 ± 0.096 | 0.982 ± 0.057 | 1.14 ± 0.086 | 1.18 ± 0.12 | 1.02 (active)
5 | CC(C)NCC(O)COc1ccc(CCOCC2CC2)cc1.Cl (centres undefined) | 0.952 ± 0.13 | 1.2 ± 0.25 | 0.968 ± 0.068 | 0.907 ± 0.032 | 1.57 ± 0.17 | 1.31 ± 0.1 | 0.981 (active)
6 | CCSc1nnc(NC(=O)C2CC3CCC2C3)s1 (centres undefined) | 0.941 ± 0.058 | 0.969 ± 0.06 | 0.884 ± 0.06 | 1.29 ± 0.098 | 1.4 ± 0.092 | 1.09 ± 0.1 | 0.94 (active)
7 | CCC(C)C(=O)OC1CCC=C2C=CC(C)C(CCC3CC(O)CC(=O)O3)C21 (centres undefined) | 0.946 ± 0.11 | 0.83 ± 0.061 | 1 ± 0.094 | 0.941 ± 0.046 | 1.24 ± 0.23 | 1.33 ± 0.32 | 1.05 (active)
8 | Cc1ccc(C(=O)NC(=Cc2ccccc2)C(=O)NCCCn2ccnc2)cc1 | 0.949 ± 0.077 | 1.03 ± 0.069 | 0.907 ± 0.083 | 1.01 ± 0.045 | 1.45 ± 0.25 | 1.12 ± 0.074 | 1.01 (active)
9 | CC(=O)OCC(=O)NCCCOc1cccc(CN2CCCCC2)c1.Cl | 1.14 ± 0.19 | 1.21 ± 0.23 | 0.924 ± 0.056 | 0.951 ± 0.039 | 1.42 ± 0.13 | 1.11 ± 0.1 | 0.99 (active)
10 | N#Cc1c(NC(NC(=O)c2cccs2)C(Cl)(Cl)Cl)sc2c1CCCC2 (centres undefined) | 0.669 ± 0.038 | 1.13 ± 0.076 | 0.878 ± 0.1 | 0.66 ± 0.022 | 0.694 ± 0.086 | 0.69 ± 0.073 | 0.986 (active)
11 | CCOC(=O)[C@@H](N)Cc1ccc(-c2cc(O[C@H](c3ccc(Cl)cc3-n3ccc(C)n3)C(F)(F)F)nc(N)n2)cc1.O=C(O)CNC(=O)c1ccccc1 | 0.504 ± 0.06 | 0.512 ± 0.053 | 0.937 ± 0.11 | 0.734 ± 0.043 | 0.787 ± 0.026 | 3.54 ± 0.34 | 0.119 (inactive)
12 | CC(C)(C)c1ccc(C2=NC(=Cc3cccc4ccccc34)C(=O)O2)cc1 | 0.986 ± 0.078 | 1.05 ± 0.082 | 0.97 ± 0.034 | 0.857 ± 0.11 | 1.1 ± 0.11 | 1 ± 0.19 | 1 (active)
13 | CC1=C(CC(=O)O)c2cc(F)ccc2/C1=C\c1ccc(S(C)=O)cc1 (centres undefined) | 0.984 ± 0.14 | 0.828 ± 0.061 | 1.13 ± 0.098 | 1.09 ± 0.051 | 1.23 ± 0.073 | 1.41 ± 0.13 | 1 (active)
14 | O=C(Cn1ccnc1[N+](=O)[O-])NCCO [Prestw-649] | 1.09 ± 0.081 | 1.01 ± 0.12 | 1.05 ± 0.03 | 1.09 ± 0.16 | 0.982 ± 0.11 | 0.994 ± 0.15 | 1 (active)
15 | COC(=O)c1ccccc1NC(=O)CCc1ccc(Oc2cc([N+](=O)[O-])cc([N+](=O)[O-])c2)cc1 | 1.22 ± 0.11 | 1.08 ± 0.079 | 1.13 ± 0.072 | 0.431 ± 0.054 | 1.03 ± 0.17 | 0.766 ± 0.17 | 1.01 (active)
16 | CC(O)(P(=O)(O)O)P(=O)(O)O | 0.76 ± 0.033 | 0.997 ± 0.1 | 1.08 ± 0.079 | 0.956 ± 0.069 | 1.14 ± 0.27 | 1.26 ± 0.4 | 0.98 (active)
17 | CCOC(N)=O | 0.962 ± 0.13 | 1.09 ± 0.24 | 0.948 ± 0.068 | 0.927 ± 0.057 | 1.32 ± 0.28 | 1.02 ± 0.14 | 1.01 (active)
18 | N#CC(=Cc1ccc(-c2ccc(Cl)cc2)o1)C(N)=O | 0.783 ± 0.062 | 0.875 ± 0.14 | 1.13 ± 0.1 | 1.07 ± 0.049 | 1.43 ± 0.1 | 1.63 ± 0.18 | 1.02 (active)
19 | CC1(C)CC(=O)C2=C(C1)OC(N)=C(C#N)C2C1CC=CCC1 (centres undefined) | 1.02 ± 0.061 | 1.08 ± 0.099 | 1.11 ± 0.068 | 1.23 ± 0.041 | 1.29 ± 0.18 | 1.14 ± 0.12 | 0.9 (active)
20 | Clc1cccc(Nc2nc(-c3ccccn3)cs2)c1 | 0.881 ± 0.15 | 0.379 ± 0.2 | 0.597 ± 0.18 | 0.537 ± 0.092 | 0.658 ± 0.2 | 0.658 ± 0.23 | 0.246 (inactive)
21 | CCN(CC)CC#CCOC(=O)C(O)(c1ccccc1)C1CCCCC1 (centres undefined) | 0.65 ± 0.059 | 1.2 ± 0.094 | 1.18 ± 0.053 | 0.92 ± 0.062 | 1.67 ± 0.11 | 1.3 ± 0.32 | 0.293 (inactive)
22 | Cn1c(=O)cc(N2CCC[C@@H](N)C2)n(Cc2cc(F)ccc2C#N)c1=O.O=C(O)CCC(=O)O | 0.0816 ± 0.0048 | 0.119 ± 0.014 | 0.376 ± 0.039 | 0.0243 ± 0.0016 | 0.262 ± 0.076 | 0.205 ± 0.069 | 0.128 (inactive)
23 | O=C(OCCN1CCCCC1)c1ccc(O)cc1 | 1.01 ± 0.081 | 1.06 ± 0.07 | 1.03 ± 0.04 | 1.08 ± 0.077 | 1.03 ± 0.047 | 1.07 ± 0.18 | 1 (active)
24 | Cc1cc2nc3sc(=Cc4ccc(F)cc4)c(=O)n3c2cc1C | 0.99 ± 0.12 | 0.932 ± 0.12 | 1.04 ± 0.097 | 0.817 ± 0.03 | 1.07 ± 0.12 | 1.07 ± 0.13 | 1.03 (active)
25 | Nc1nc2c(ncn2C2CC(O)C(CO)O2)c(=O)[nH]1 (centres undefined) | 0.96 ± 0.089 | 0.787 ± 0.059 | 0.93 ± 0.089 | 1.02 ± 0.043 | 1.26 ± 0.2 | 1.36 ± 0.28 | 1.02 (active)
26 | COc1ccc(Cl)cc1C(=O)N1CCC(S(=O)(=O)c2nncn2C)CC1 | 0.944 ± 0.051 | 1.04 ± 0.11 | 0.858 ± 0.038 | 1 ± 0.052 | 1.19 ± 0.085 | 1.11 ± 0.29 | 0.994 (active)
27 | CCCc1nc2ccccc2c(NC(=O)CN2CCOCC2)c1CC.O=C(O)C(=O)O | 1.01 ± 0.078 | 1.12 ± 0.093 | 1.01 ± 0.059 | 1 ± 0.048 | 1.48 ± 0.27 | 1.16 ± 0.13 | 1 (active)
